Assay results taken from PubChem BioAssay (Tox21).
Results filed as inconclusive are left out. The source made the active and inactive calls. Unless noted, the call rests on the fitted dose curve; in most records, active means well fitted curve in the direction sought with a large enough effect in the repeat runs; inconclusive means weak or mixed curves; inactive means no such curve, though single readings can be large; an effect the other way counts as inactive or inconclusive.

Columns and labels:
[1] = biological target: Progesterone receptor (Homo sapiens) (UniProt P06401); experiment: qHTS assay to identify small molecule agonists of the progesterone receptor (PR) signaling pathway (AID 1346784; calls by dose curve; further: nearly all actives have a fitted effect of over 30% in size); settings: PR-UAS-bla HEK293T, beta-lactamase FRET ratio, 16 h; series mostly up to 92.4 µM
Procedure, shortened: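 Cells (PR-UAS-bla HEK 293T, GripTite) were plated in assay medium containing 2% charcoal-stripped FBS and incubated 6 hr. Test compounds in DMSO were added for 16 hr at 37C. FRET substrate was then loaded for 2 hr at room temperature before fluorescence reading.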

[2] = biological target: Progesterone receptor (Homo sapiens) (UniProt P06401); experiment: qHTS assay to identify small molecule antagonists of the progesterone receptor (PR) signaling pathway (AID 1346795; active means well fitted inhibition curve with a large enough effect in the signal ratio in the repeat runs, not every such curve was filed as active; the % refers to the signal ratio); settings: PR-UAS-bla HEK293T, beta-lactamase FRET ratio, 16 h; series mostly up to 92.4 µM
Procedure, shortened: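 Antagonist mode: compounds tested against 1 nM (final) promegestone stimulation in HEK293T cells expressing PR-UAS-bla reporter, 16 hr at 37C, 5% CO2; beta-lactamase activity detected via B/G FRET substrate after 2 hr at room temperature.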

[3] = qHTS assay to identify small molecule antagonists of the progesterone receptor (PR) signaling pathway - cell viability counter screen (AID 1346798); settings: PR-UAS-bla HEK293T viability, CellTiter-Glo luminescence, 16 h; series mostly up to 92.4 µM; further: nearly all actives have a fitted effect of over 50% in size
Procedure, shortened: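 Counter screen for cytotoxicity: viability of PR-UAS-bla HEK293T cells was measured with CellTiter-Glo luminescence following 16 hr compound exposure in the presence of R5020.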

[4] = qHTS assay to identify small molecule agonists of the progesterone receptor (PR) signaling pathway - cell viability counter screen (AID 1346799; calls by dose curve; further: nearly all actives have a fitted effect of over 45% in size); settings: PR-UAS-bla HEK293T viability, CellTiter-Glo luminescence, 16 h; series mostly up to 92.4 µM
Procedure, shortened: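 Cells (PR-UAS-bla HEK293T) are plated at 3,000/well in 2% charcoal-stripped FBS medium, rested 6 hr, dosed and incubated 16 hr at 37C. CellTiter-Glo is then added and luminescence measured after 30 min at room temperature.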

[5] = qHTS assay to identify small molecule antagonists of the TGF-beta/Smad signaling pathway - cell viability counter screen (AID 1346824); settings: SBE-bla HEK293T viability, CellTiter-Glo luminescence; series mostly up to 76.8 µM; further: nearly all actives have a fitted effect of over 50% in size
Procedure, shortened: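 SBE-bla HEK 293T cells, incubated overnight, then compound plus 0.25 ng/mL TGF-beta1 (stock added) for 5 hr at 37 C. Viability was read in the same wells by CellTiter-Glo luminescence after 30 min at room temperature.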

[6] = qHTS assay to identify small molecule agonists of the TGF-beta/Smad signaling pathway - cell viability counter screen (AID 1346829); settings: SBE-bla HEK293T viability, CellTiter-Glo luminescence, 5 h; series mostly up to 76.8 µM; further: top concentration of the series differs between compounds; nearly all actives have a fitted effect of over 45% in size
Procedure, shortened: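 Compound-treated SBE-bla HEK 293T cells (5 hr, 37 C) were assessed for viability with CellTiter-Glo in parallel with the reporter read.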

[7] = qHTS assay to identify small molecule agonists of the TGF-beta/Smad signaling pathway (AID 1346859; active means well fitted activation curve with a large enough effect in the signal ratio in the repeat runs, not every such curve was filed as active; the % refers to the signal ratio); settings: SBE-bla HEK293T, TGF-beta/Smad beta-lactamase reporter, 5 h; series mostly up to 76.8 µM
Procedure, shortened: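 Reporter line: HEK 293T with stably integrated SBE-controlled beta-lactamase. Compound exposure lasts 5 hr at 37 C and 5% CO2; substrate loading follows for 2 hr at room temperature, with emission read at 460 and 530 nm.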

[8] = biological target: Thyrotropin-releasing hormone receptor (Homo sapiens) (UniProt P34981); experiment: qHTS assay to identify small molecule antagonists of the thyrotropin-releasing hormone receptor (TRHR) signaling pathway (AID 1346877; active means well fitted inhibition curve with a large enough effect in the repeat runs, not every such curve was filed as active); settings: TRHR-HEK293, TRH-induced calcium fluorescence, antagonist mode; series mostly up to 51.3 µM
Procedure, shortened: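 Intracellular calcium fluorescence, read kinetically every second over 3 min, reports TRH-evoked signalling in HEK293 cells carrying TRHR. Test compounds were added 5 min ahead of a 1 nM TRH challenge.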

[9] = biological target: Thyrotropin-releasing hormone receptor (Homo sapiens) (UniProt P34981); experiment: qHTS assay to identify small molecule agonists of the thyrotropin-releasing hormone receptor (TRHR) signaling pathway (AID 1346891; calls by dose curve;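 further: HEK293 cells expressing TRHR with calcium dye readout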); settings: TRHR-HEK293 calcium fluorescence, agonist mode; series mostly up to 57.6 µM
Procedure, shortened: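 Cells: TRHR-Hek293, seeded and incubated 18 h. Dye loading: 2 h at 37 °C. Compound added from DMSO stock by pin tool. Read-out: kinetic calcium fluorescence over 3 min.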

[10] = Human pregnane X receptor (PXR) small molecule agonists, qHTS cell viability counter screen (AID 1346977); settings: PXR-Luc HepG2 viability, CellTiter-Fluor, 24 h; series mostly up to 92.4 µM; further: nearly all actives have a fitted effect of over 50% in size
Procedure, shortened: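 Cytotoxicity counter screen run in the same wells as the PXR luciferase assay, using PXR-Luc HepG2 cells in charcoal-stripped serum medium. Viability: CellTiter-Fluor fluorescence after 24hr compound treatment.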

[11] = Caspase-3/7 induction in HepG2 cells by small molecules, qHTS assay (AID 1346978); settings: HepG2 caspase-3/7 activation, Caspase-Glo luminescence, 17 h; series mostly up to 92.4 µM; further: nearly all actives have a fitted effect of over 15% in size
Procedure, shortened: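 Wild-type HepG2 cells, 2,000/well, settled 5 hr at 37 C and 5% CO2, then compound-treated for 17 hr; caspase-3/7 activity read by luminescent Caspase-Glo 3/7 after 30 min at room temperature.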

[12] = Caspase-3/7 induction in CHO-K1 cells by small molecules, qHTS cell viability counter screen (AID 1346979); settings: CellTiter-Fluor fluorescence, 17 h; series mostly up to 92.4 µM; further: nearly all actives have a fitted effect of over 35% in size
Procedure, shortened: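 Cytotoxicity counter screen run in parallel with the caspase-3/7 assay: CHO-K1 cells, 16hr compound treatment at 37C, then CellTiter-Fluor for 1hr before fluorescence reading.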

[13] = Caspase-3/7 induction in CHO-K1 cells by small molecules, qHTS assay (AID 1346980); settings: CHO-K1 caspase-3/7 induction, Caspase-Glo luminescence, 17 h; series mostly up to 92.4 µM; further: nearly all actives have a fitted effect of over 15% in size
Procedure, shortened: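 Wild-type CHO-K1 cells exposed to compounds for 17hr at 37 C, 5% CO2. Caspase-3/7 activity then measured by Caspase-Glo 3/7 luminescence after 30min at room temperature.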

[14] = Caspase-3/7 induction in HepG2 cells by small molecules, qHTS cell viability counter screen (AID 1346981); settings: CellTiter-Fluor fluorescence, 17 h; series mostly up to 92.4 µM; further: nearly all actives have a fitted effect of over 30% in size
Procedure, shortened: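 HepG2, WT, 2,000 cells/well; 5 hr pre-incubation 37 C/5% CO2; compound pin-transferred from DMSO; 16 hr exposure; CellTiter-Fluor, 1 hr; fluorescence read.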

[15] = biological target: Nuclear receptor subfamily 1 group I member 2 (Homo sapiens) (UniProt O75469); experiment: Human pregnane X receptor (PXR) small molecule agonists, qHTS assay (AID 1346982); settings: PXR-Luc HepG2, CYP3A4 luciferase reporter, 24 h; series mostly up to 92.4 µM; further: nearly all actives have a fitted effect of over 35% in size
Procedure, shortened: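 Luciferase signal from ONE-Glo (30 min, room temperature) measured activation of hPXR-driven CYP3A4 reporter expression in PXR-Luc HepG2 cells treated with compounds for 24 hr at 37 C.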

[16] = biological target: Acetylcholinesterase (Homo sapiens) (UniProt P22303); experiment: Acetylcholinesterase (AChE) small molecule antagonists: colormetric cell-based qHTS assay (AID 1347395; calls by dose curve; further: nearly all actives have a fitted effect of over 30% in size); settings: SH-SY5Y cells AChE activity, colorimetric (Ellman); series mostly up to 115 µM
Procedure, shortened: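 Cells (SH-SY5Y, 2,000 per well) are seeded and left overnight at 37 C. Compound is added for 30 min, then DTNB and acetylthiocholine for a further 90 min at 37 C before absorbance-based thiocholine detection.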

[17] = biological target: Acetylcholinesterase (Homo sapiens) (UniProt P22303); experiment: Acetylcholinesterase (AChE) small molecule antagonists: enzyme-based qHTS assay (AID 1347397; calls by dose curve; further: nearly all actives have a fitted effect of over 55% in size); settings: Potency: AChE enzyme activity inhibition; series mostly up to 115 µM
Procedure, shortened: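 Recombinant human AChE (50 mU/mL) preincubated with compound 30 min at room temperature; acetylthiocholine plus DTNB then added, and thiocholine formation read colorimetrically after 10 min at room temperature. DMSO served as vehicle control.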

[18] = biological target: Nuclear receptor subfamily 1 group I member 2 (Rattus norvegicus) (UniProt Q9R1A7); experiment: Rat pregnane X receptor (rPXR) activation by small molecules, qHTS assay (AID 1346983); settings: rPXR luciferase reporter cells, One-Glo luminescence, 24 h; max activation: active compounds read high; further: nearly all actives have a fitted effect of over 20% in size
Procedure, shortened: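 Cell-based rPXR activation assay: rPXR cells, 2,000 per well, rested 5hr at 37 C, then exposed to compounds in DMSO for 24 hr at 37 C. Luciferase activity read by One-Glo luminescence after 30 min at room temperature.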

[19] = biological target: Nuclear receptor subfamily 1 group I member 2 (Homo sapiens) (UniProt O75469); experiment: CYP3A4 induction through human pregnane X receptor (PXR) by small molecules, qHTS assay (AID 1346984); settings: DPX-2 HepG2 PXR, CYP3A4-luciferin luminescence, 24 h; series mostly up to 46.1 µM; further: nearly all actives have a fitted effect of over 40% in size
Procedure, shortened: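 Luminescence readout: luciferase signal after One-Glo (30 min, room temperature), following 3 h at 37C with 3uM final Luciferin-IPA P450 substrate. Cells were DPX-2 (HepG2, PXR/CYP3A4-luc co-transfected) dosed for 24 h.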

[20] = biological target: Nuclear receptor subfamily 1 group I member 2 (Homo sapiens) (UniProt O75469); experiment: Human pregnane X receptor (PXR) activation by small molecules, qHTS assay (AID 1346985); settings: DPX-2 HepG2 CYP3A4-luciferase, 24 h; series mostly up to 38.3 µM; further: nearly all actives have a fitted effect of over 40% in size
Procedure, shortened: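 DPX-2 cells (HepG2 co-transfected with a PXR response element and a CYP3A4-promoter luciferase construct) were seeded at 2,000 per well, rested 5 hr at 37C, then exposed to DMSO-dissolved compounds for 24 hr. Activation was read as luciferase luminescence.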
On the % scale 0 is the no-effect control and ±100 the full control effect.

Chain of Acetylcholinesterase (Homo sapiens) (P22303 whole entry, looked up): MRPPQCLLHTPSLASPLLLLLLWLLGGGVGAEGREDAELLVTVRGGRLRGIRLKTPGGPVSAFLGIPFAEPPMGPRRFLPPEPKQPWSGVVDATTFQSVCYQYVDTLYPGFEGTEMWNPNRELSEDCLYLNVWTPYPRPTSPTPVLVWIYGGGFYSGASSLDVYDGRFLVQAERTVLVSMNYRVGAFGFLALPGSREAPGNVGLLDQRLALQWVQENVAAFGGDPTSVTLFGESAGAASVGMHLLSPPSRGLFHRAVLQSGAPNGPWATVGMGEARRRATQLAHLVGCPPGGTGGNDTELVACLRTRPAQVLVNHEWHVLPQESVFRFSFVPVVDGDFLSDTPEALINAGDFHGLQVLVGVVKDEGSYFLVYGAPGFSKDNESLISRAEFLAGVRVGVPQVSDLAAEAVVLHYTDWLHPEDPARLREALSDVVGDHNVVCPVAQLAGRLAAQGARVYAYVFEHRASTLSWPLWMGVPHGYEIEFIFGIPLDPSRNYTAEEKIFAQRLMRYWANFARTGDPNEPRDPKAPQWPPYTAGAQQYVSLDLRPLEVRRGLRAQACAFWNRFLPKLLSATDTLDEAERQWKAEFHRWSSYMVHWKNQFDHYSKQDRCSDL
Chain of Nuclear receptor subfamily 1 group I member 2 (Homo sapiens) (O75469 whole entry, looked up): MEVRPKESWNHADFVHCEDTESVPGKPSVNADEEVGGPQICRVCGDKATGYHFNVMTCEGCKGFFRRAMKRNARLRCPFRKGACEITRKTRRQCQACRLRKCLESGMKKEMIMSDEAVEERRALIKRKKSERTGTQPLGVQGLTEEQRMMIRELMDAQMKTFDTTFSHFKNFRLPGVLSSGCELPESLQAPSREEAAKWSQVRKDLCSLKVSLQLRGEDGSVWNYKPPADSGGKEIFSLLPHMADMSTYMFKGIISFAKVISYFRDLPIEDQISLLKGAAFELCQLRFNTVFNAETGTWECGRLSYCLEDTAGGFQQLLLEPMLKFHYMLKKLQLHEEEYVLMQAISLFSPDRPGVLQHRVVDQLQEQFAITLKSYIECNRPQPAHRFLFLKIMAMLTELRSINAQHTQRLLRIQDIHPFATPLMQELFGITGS
Chain of Thyrotropin-releasing hormone receptor (Homo sapiens) (P34981 whole entry, looked up): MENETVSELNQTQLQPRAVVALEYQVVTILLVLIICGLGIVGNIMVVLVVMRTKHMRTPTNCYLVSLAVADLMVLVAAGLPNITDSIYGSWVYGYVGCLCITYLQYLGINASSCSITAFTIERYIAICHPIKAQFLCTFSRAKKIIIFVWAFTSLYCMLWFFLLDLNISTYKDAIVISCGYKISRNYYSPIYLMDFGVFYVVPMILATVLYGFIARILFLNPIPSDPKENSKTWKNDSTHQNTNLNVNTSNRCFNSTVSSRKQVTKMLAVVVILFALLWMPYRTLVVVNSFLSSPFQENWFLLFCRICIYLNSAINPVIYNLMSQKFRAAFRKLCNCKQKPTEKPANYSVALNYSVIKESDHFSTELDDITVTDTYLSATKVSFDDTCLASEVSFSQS
Chain of Progesterone receptor (Homo sapiens) (P06401 whole entry, looked up): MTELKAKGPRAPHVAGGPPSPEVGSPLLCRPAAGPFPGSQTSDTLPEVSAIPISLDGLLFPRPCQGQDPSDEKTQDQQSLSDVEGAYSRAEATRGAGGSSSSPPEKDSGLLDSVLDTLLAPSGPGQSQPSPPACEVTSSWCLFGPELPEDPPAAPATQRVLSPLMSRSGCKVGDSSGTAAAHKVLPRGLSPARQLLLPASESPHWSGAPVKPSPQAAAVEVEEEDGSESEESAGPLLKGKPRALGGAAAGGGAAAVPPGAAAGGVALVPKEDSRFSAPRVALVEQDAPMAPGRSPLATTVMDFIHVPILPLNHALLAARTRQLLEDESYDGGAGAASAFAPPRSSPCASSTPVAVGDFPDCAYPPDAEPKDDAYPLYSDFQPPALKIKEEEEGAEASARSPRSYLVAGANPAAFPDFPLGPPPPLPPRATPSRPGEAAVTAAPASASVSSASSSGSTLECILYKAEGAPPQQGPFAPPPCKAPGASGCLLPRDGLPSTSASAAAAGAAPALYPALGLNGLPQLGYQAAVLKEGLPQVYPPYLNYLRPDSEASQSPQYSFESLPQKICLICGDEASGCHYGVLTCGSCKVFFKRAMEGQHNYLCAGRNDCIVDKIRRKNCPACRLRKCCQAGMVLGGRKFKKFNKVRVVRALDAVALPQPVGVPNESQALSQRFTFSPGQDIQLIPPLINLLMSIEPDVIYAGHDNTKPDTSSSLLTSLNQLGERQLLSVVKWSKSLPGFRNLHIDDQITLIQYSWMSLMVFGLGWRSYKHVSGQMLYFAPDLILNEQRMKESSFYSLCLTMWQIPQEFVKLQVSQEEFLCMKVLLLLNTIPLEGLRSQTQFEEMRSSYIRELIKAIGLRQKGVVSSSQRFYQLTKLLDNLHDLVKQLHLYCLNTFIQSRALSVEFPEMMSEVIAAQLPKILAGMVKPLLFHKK
Chain of Nuclear receptor subfamily 1 group I member 2 (Rattus norvegicus) (Q9R1A7 whole entry, looked up): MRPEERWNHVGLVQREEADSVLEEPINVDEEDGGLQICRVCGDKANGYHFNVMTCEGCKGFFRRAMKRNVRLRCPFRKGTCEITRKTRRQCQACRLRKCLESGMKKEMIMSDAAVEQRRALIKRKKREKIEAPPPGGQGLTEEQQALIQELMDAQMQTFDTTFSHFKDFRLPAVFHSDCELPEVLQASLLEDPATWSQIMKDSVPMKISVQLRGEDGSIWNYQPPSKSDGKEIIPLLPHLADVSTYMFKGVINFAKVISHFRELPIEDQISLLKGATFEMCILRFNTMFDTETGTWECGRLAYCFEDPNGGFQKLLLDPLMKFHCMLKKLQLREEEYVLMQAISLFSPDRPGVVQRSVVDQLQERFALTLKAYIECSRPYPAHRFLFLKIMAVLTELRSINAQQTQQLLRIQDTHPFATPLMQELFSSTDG

Cc1cccc(C#N)c1
inactive: Potency [1] | Potency [2] | Potency [3] | Potency [4] | Potency [5] | outcome [6] | outcome [7] | outcome [8] | outcome [9] | Potency [10] | Potency [11] | Potency [12] | Potency [13] | Potency [14] | Potency [15] | Potency [16] | Potency [17]

CCOC(=O)CP(=O)(OCC)OCC
inactive: Potency [1] | Potency [2] | Potency [3] | Potency [4] | Potency [5] | outcome [6] | outcome [7] | outcome [8] | outcome [9] | Potency [10] | Potency [11] | Potency [12] | Potency [13] | Potency [14] | Potency [15] | Potency [17]

CCC(Cl)[N+](=O)[O-] (centres undefined)
inactive: Potency [1] | Potency [2] | Potency [3] | Potency [4] | Potency [5] | outcome [6] | outcome [7] | outcome [8] | outcome [9] | Potency [10] | Potency [11] | Potency [12] | Potency [13] | Potency [14] | Potency [15] | Potency [17]

CC1=C(C(=O)O)N2C(=O)[C@@H](N)[C@H]2SC1
inactive: activation [1] -0.285% [at 19 µM] | activity change, negative = inhibition [2] 1.39% [at 18.9 µM] | activity change, negative = cytotoxicity [3] 11.2% [at 18.9 µM] | activity change, negative = cytotoxicity [4] 0.398% [at 19 µM] | viability change, negative = cytotoxic [5] 0.38% [at 15.8 µM] | activity change, negative = cytotoxicity [6] 8.87% [at 15.8 µM] | activation [7] 3.18% [at 15.8 µM] | activity, negative = inhibition [8] -1.01% [at 10.5 µM] | activation [9] -0.183% [at 11.8 µM] | activity change, negative = cytotoxicity [10] 20.6% [at 19 µM] | caspase activation [11] -0.113% [at 19 µM] | activity change, negative = cytotoxicity [12] 7.27% [at 19 µM] | caspase-3/7 activation [13] 0.154% [at 19 µM] | activity change, negative = cytotoxicity [14] 0.509% [at 19 µM] | activation [15] -3.97% [at 19 µM] | activity, negative = inhibition [16] 0.304% [at 23.6 µM] | activity change, negative = inhibition [17] 0.693% [at 23.6 µM]

COCC(=O)N(c1c(C)cccc1C)N1CCOC1=O
inactive: Potency [1] | Potency [2] | Potency [3] | Potency [4] | Potency [5] | outcome [6] | outcome [7] | outcome [8] | outcome [9] | Potency [10] | Potency [11] | Potency [12] | Potency [13] | Potency [14] | Potency [15] | Potency [16] | Potency [17]

O=C1CN=C(c2ccccc2)c2cc([N+](=O)[O-])ccc2N1
inactive: Potency [1] | Potency [2] | Potency [3] | Potency [4] | Potency [5] | outcome [6] | outcome [7] | outcome [8] | outcome [9] | Potency [10] | Potency [11] | Potency [12] | Potency [13] | Potency [14] | max activation [18] -2.6% | Potency [19] | Potency [20] | Potency [16] | Potency [17]

CC(Cl)(Cl)[N+](=O)[O-]
inactive: Potency [1] | Potency [2] | Potency [3] | Potency [4] | Potency [5] | outcome [6] | outcome [7] | outcome [8] | outcome [9] | Potency [10] | Potency [11] | Potency [12] | Potency [13] | Potency [14] | Potency [15] | Potency [16] | Potency [17]

CCN(CC)C(C)C(=O)c1ccccc1 (centres undefined)
inactive: Potency [1] | Potency [2] | Potency [3] | Potency [4] | Potency [5] | outcome [6] | outcome [7] | outcome [8] | outcome [9] | Potency [10] | Potency [11] | Potency [12] | Potency [13] | Potency [14] | Potency [15] | max activation [18] -2.77% | Potency [19] | Potency [20] | Potency [16] | Potency [17]
